From the supplement of paper PMC8728848
Only a selection was taken, and the strongest signals are over-represented in it overall.

Tests used:
Assay in all cases: glycan array binding signal (z-score within array); higher = stronger binding
Settings in all cases: glycan notation: IUPAC condensed, linker removed
[1] = target: Fuc(a1-2)Gal(b1-3)GalNAc(a1-3)[Fuc(a1-2)]Gal(b1-4)Glc
Method in brief: (§1)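 Negative Z-scores can be read as non-binding. The Z-score is calculated within each array and then averaged across arrays of one protein sequence at different concentrations or buffers and across linkers. Arrays, 3228 in all, were curated from the Consortium for Functional Glycomics database and kept only where the protein sequence was available.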

[2] = target: Fuc(a1-2)Gal(b1-3)[Fuc(a1-4)]GlcNAc(b1-2)Man(a1-3)[Fuc(a1-2)Gal(b1-3)[Fuc(a1-4)]GlcNAc(b1-2)Man(a1-6)]Man(b1-4)GlcNAc(b1-4)[Fuc(a1-6)]GlcNAc(b1-4)[Fuc(a1-6)]GlcNAc
Method in brief: as §1

Fuc(a1-2)Gal(b1-4)Glc6S = target: Fuc(a1-2)Gal(b1-4)Glc6S
Method in brief: as §1

[3] = target: Fuc(a1-2)Gal(b1-4)GlcNAc(b1-3)GalNAc
Method in brief: as §1

[4] = target: Fuc(a1-2)Gal(b1-4)[Fuc(a1-3)]GlcNAc(b1-3)Gal(b1-4)[Fuc(a1-3)]GlcNAc
Method in brief: as §1

[5] = target: Fuc(a1-2)[Gal(a1-3)]Gal(b1-3)GlcNAc(b1-3)GalNAc
Method in brief: as §1

[6] = target: Fuc(a1-2)[GalNAc(a1-3)]Gal(b1-4)GlcNAc(b1-2)Man(a1-3)[Fuc(a1-2)[GalNAc(a1-3)]Gal(b1-4)GlcNAc(b1-2)Man(a1-6)]Man(b1-4)GlcNAc(b1-4)GlcNAc
Method in brief: as §1

[7] = target: Fuc(a1-3)[Gal(b1-4)]GlcNAc(b1-6)[Gal(b1-3)GlcNAc(b1-3)]Gal(b1-4)Glc
Method in brief: as §1

Fuc(a1-4)GlcNAc = target: Fuc(a1-4)GlcNAc
Method in brief: as §1

Gal(a1-3)Gal(b1-3)GlcNAc = target: Gal(a1-3)Gal(b1-3)GlcNAc
Method in brief: as §1

[8] = target: Gal(a1-4)Gal(b1-4)GlcNAc(b1-2)Man(a1-3)[Gal(a1-4)Gal(b1-4)GlcNAc(b1-2)Man(a1-6)]Man(b1-4)GlcNAc(b1-4)GlcNAc
Method in brief: as §1

[9] = target: Gal(b1-3)GalNAc(a1-3)[Fuc(a1-2)]Gal(b1-4)Glc
Method in brief: as §1

Gal(b1-3)GlcNAc(b1-2)Man = target: Gal(b1-3)GlcNAc(b1-2)Man
Method in brief: as §1

[10] = target: Gal(b1-3)[GlcNAc(b1-6)]GalNAc
Method in brief: as §1

[11] = target: Gal(b1-3)[Neu5Ac(a2-6)]GlcNAc(b1-4)Gal(b1-4)Glc
Method in brief: as §1

[12] = target: Gal(b1-4)GalNAc(b1-3)[Fuc(a1-2)]Gal(b1-4)GlcNAc
Method in brief: as §1

Gal(b1-4)GlcNAc(b1-2)Man = target: Gal(b1-4)GlcNAc(b1-2)Man
Method in brief: as §1

[13] = target: Gal(b1-4)GlcNAc(b1-2)Man(a1-6)Man(b1-4)GlcNAc(b1-4)GlcNAc
Method in brief: as §1

[14] = target: Gal(b1-4)GlcNAc(b1-2)[Gal(b1-4)GlcNAc(b1-6)]Man(a1-6)[GlcNAc(b1-4)][Gal(b1-4)GlcNAc(b1-2)Man(a1-3)]Man(b1-4)GlcNAc(b1-4)GlcNAc
Method in brief: as §1

[15] = target: Gal(b1-4)GlcNAc(b1-3)Gal(b1-4)Glc
Method in brief: as §1

[16] = target: Gal(b1-4)GlcNAc(b1-3)Gal(b1-4)GlcNAc
Method in brief: as §1

[17] = target: Gal(b1-4)GlcNAc(b1-3)Gal(b1-4)GlcNAc(b1-3)Gal(b1-4)GlcNAc
Method in brief: as §1

[18] = target: Gal(b1-4)GlcNAc(b1-3)Gal(b1-4)GlcNAc(b1-3)Gal(b1-4)GlcNAc(b1-2)Man(a1-3)[Gal(b1-4)GlcNAc(b1-3)Gal(b1-4)GlcNAc(b1-3)Gal(b1-4)GlcNAc(b1-2)Man(a1-6)]Man(b1-4)GlcNAc(b1-4)GlcNAc
Method in brief: as §1

[19] = target: Gal(b1-4)GlcNAc(b1-3)Gal(b1-4)GlcNAc(b1-3)Gal(b1-4)GlcNAc(b1-2)Man(a1-3)[Gal(b1-4)GlcNAc(b1-3)Gal(b1-4)GlcNAc(b1-3)Gal(b1-4)GlcNAc(b1-2)Man(a1-6)]Man(b1-4)GlcNAc(b1-4)[Fuc(a1-6)]GlcNAc
Method in brief: as §1

[20] = target: Gal(b1-4)GlcNAc(b1-3)Gal(b1-4)GlcNAc(b1-3)Gal(b1-4)GlcNAc(b1-2)[Gal(b1-4)GlcNAc(b1-3)Gal(b1-4)GlcNAc(b1-3)Gal(b1-4)GlcNAc(b1-6)]Man(a1-6)[Gal(b1-4)GlcNAc(b1-3)Gal(b1-4)GlcNAc(b1-3)Gal(b1-4)GlcNAc(b1-2)Man(a1-3)]Man(b1-4)GlcNAc(b1-4)[Fuc(a1-6)]GlcNAc
Method in brief: as §1

[21] = target: Gal(b1-4)GlcNAc(b1-3)Gal(b1-4)GlcNAc(b1-3)Gal(b1-4)GlcNAc(b1-3)Gal(b1-4)GlcNAc(b1-2)[Gal(b1-4)GlcNAc(b1-3)Gal(b1-4)GlcNAc(b1-3)Gal(b1-4)GlcNAc(b1-3)Gal(b1-4)GlcNAc(b1-6)]Man(a1-6)[Gal(b1-4)GlcNAc(b1-3)Gal(b1-4)GlcNAc(b1-3)Gal(b1-4)GlcNAc(b1-3)Gal(b1-4)GlcNAc(b1-2)Man(a1-3)]Man(b1-4)GlcNAc(b1-4)[Fuc(a1-6)]GlcNAc
Method in brief: as §1

[22] = target: Gal(b1-4)GlcNAc(b1-3)Gal(b1-4)GlcNAc(b1-3)Gal(b1-4)GlcNAc(b1-3)Gal(b1-4)GlcNAc(b1-3)Gal(b1-4)GlcNAc(b1-3)Gal(b1-4)GlcNAc(b1-2)Man(a1-3)[Gal(b1-4)GlcNAc(b1-3)Gal(b1-4)GlcNAc(b1-3)Gal(b1-4)GlcNAc(b1-3)Gal(b1-4)GlcNAc(b1-3)Gal(b1-4)GlcNAc(b1-3)Gal(b1-4)GlcNAc(b1-2)Man(a1-6)]Man(b1-4)GlcNAc(b1-4)GlcNAc
Method in brief: as §1

[23] = target: Gal(b1-4)GlcNAc(b1-3)Gal(b1-4)[Fuc(a1-3)]GlcNAc(b1-3)Gal(b1-4)[Fuc(a1-3)]GlcNAc
Method in brief: as §1

Gal(b1-6)Gal = target: Gal(b1-6)Gal
Method in brief: as §1

Gal3S(b1-4)Glc = target: Gal3S(b1-4)Glc
Method in brief: as §1

GalNAc(b1-3)Gal = target: GalNAc(b1-3)Gal
Method in brief: as §1

[24] = target: GalNAc(b1-3)Gal(a1-4)Gal(b1-4)GlcNAc(b1-3)Gal(b1-4)Glc
Method in brief: as §1

[25] = target: GalNAc(b1-4)GlcNAc(b1-2)Man(a1-3)[GalNAc(b1-4)GlcNAc(b1-2)Man(a1-6)]Man(b1-4)GlcNAc(b1-4)GlcNAc
Method in brief: as §1

GalNAc(b1-6)GalNAc = target: GalNAc(b1-6)GalNAc
Method in brief: as §1

GalNAc3S(b1-4)GlcNAc3S = target: GalNAc3S(b1-4)GlcNAc3S
Method in brief: as §1

[26] = target: GlcNAc(a1-4)Gal(b1-4)GlcNAc(b1-3)Gal(b1-4)[Fuc(a1-3)]GlcNAc(b1-3)Gal(b1-4)[Fuc(a1-3)]GlcNAc
Method in brief: as §1

[27] = target: GlcNAc(b1-2)[GlcNAc(b1-4)]Man(a1-3)[GlcNAc(b1-4)][GlcNAc(b1-2)[GlcNAc(b1-6)]Man(a1-6)]Man(b1-4)GlcNAc(b1-4)[Fuc(a1-6)]GlcNAc
Method in brief: as §1

[28] = target: GlcNAc(b1-3)Gal(b1-4)GlcNAc(b1-3)Gal(b1-4)GlcNAc(b1-2)Man(a1-3)[GlcNAc(b1-3)Gal(b1-4)GlcNAc(b1-3)Gal(b1-4)GlcNAc(b1-2)Man(a1-6)]Man(b1-4)GlcNAc(b1-4)GlcNAc
Method in brief: as §1

[29] = target: GlcNAc(b1-3)Gal(b1-4)GlcNAc(b1-3)[GlcNAc(b1-3)Gal(b1-4)GlcNAc(b1-3)]GalNAc
Method in brief: as §1

[30] = target: Man(a1-2)Man(a1-3)[Man(a1-6)]Man(a1-6)[Man(a1-2)Man(a1-3)]Man(b1-4)GlcNAc(b1-4)GlcNAc
Method in brief: as §1

Man(b1-4)GlcNAc = target: Man(b1-4)GlcNAc
Method in brief: as §1

Neu5Ac(a2-3)Gal = target: Neu5Ac(a2-3)Gal
Method in brief: as §1

[31] = target: Neu5Ac(a2-3)Gal(b1-3)GalNAc(b1-4)Gal(b1-4)Glc
Method in brief: as §1

[32] = target: Neu5Ac(a2-3)Gal(b1-4)GlcNAc(b1-2)Man(a1-3)[Neu5Ac(a2-3)Gal(b1-4)GlcNAc(b1-2)Man(a1-6)]Man(b1-4)GlcNAc(b1-4)[Fuc(a1-6)]GlcNAc
Method in brief: as §1

[33] = target: Neu5Ac(a2-6)Gal(b1-3)GlcNAc(b1-3)[Gal(b1-4)GlcNAc(b1-6)]Gal(b1-4)Glc
Method in brief: as §1

[34] = target: Neu5Ac(a2-6)Gal(b1-4)GlcNAc(b1-2)Man(a1-3)[Gal(b1-4)GlcNAc(b1-2)Man(a1-6)]Man(b1-4)GlcNAc(b1-4)GlcNAc
Method in brief: as §1

[35] = target: Neu5Ac(a2-6)Gal(b1-4)GlcNAc6S
Method in brief: as §1

[36] = target: Neu5Gc(a2-3)Gal(b1-4)[Fuc(a1-3)]GlcNAc
Method in brief: as §1

B1: B1567 (Bifidobacterium sp) (protein)
chain: MKFTTAKKAVALTGAVAMLVSVAACGSDSGKSSQPAQDSDVKEITVWAWEPSLTQVAKDFEKETGIKVDLKNVGTNTKEYTQLDNAIEAGSGAPDVAQVEYYAVPQYAIKGNLLDITDKTSGYKDFYTPGPWASVQFAGKVYGLPMDSGPMAFFYNKEVFDKAGVDAEQIKTWDQYYDAAKKIHALGDNYYITSDTGDAGFFDSMTWLAGAKPFQTSSDGSEVTVNLTEDKGVKTFTDFWQKLLDEGLLDTKTAGWSEDWFKGMVDGTIASLFTGAWMPANLANSAADGAGKWRVTQMPTADGSTTNSENGGSSLAVLASTKKADAAYQFIEYANHGAGVATRVAGGAFPADKASLEKDSFKNATTVKNADGQDVDYFGGQKYNEVLAQAAENVSSGYQFLPFEVKARTIFGDYFGKSYTGDQKLSDGVAAWQKALQDYGKDQGFTVK
[1]
  glycan array binding signal (z-score): -0.161
[2]
  glycan array binding signal (z-score): -0.08
Fuc(a1-2)Gal(b1-4)Glc6S
  glycan array binding signal (z-score): -0.184
[3]
  glycan array binding signal (z-score): -0.127
[4]
  glycan array binding signal (z-score): -0.104
[5]
  glycan array binding signal (z-score): -0.097
[6]
  glycan array binding signal (z-score): 0.019
[7]
  glycan array binding signal (z-score): -0.15
Fuc(a1-4)GlcNAc
  glycan array binding signal (z-score): -0.077
Gal(a1-3)Gal(b1-3)GlcNAc
  glycan array binding signal (z-score): -0.129
[8]
  glycan array binding signal (z-score): 0.067
[9]
  glycan array binding signal (z-score): -0.013
Gal(b1-3)GlcNAc(b1-2)Man
  glycan array binding signal (z-score): 0.008
[10]
  glycan array binding signal (z-score): -0.138
[11]
  glycan array binding signal (z-score): -0.133
[12]
  glycan array binding signal (z-score): -0.08
Gal(b1-4)GlcNAc(b1-2)Man
  glycan array binding signal (z-score): -0.12
[13]
  glycan array binding signal (z-score): -0.101
[14]
  glycan array binding signal (z-score): -0.145
[15]
  glycan array binding signal (z-score): 14.9
[16]
  glycan array binding signal (z-score): 0.588
[17]
  glycan array binding signal (z-score): 1.4
[18]
  glycan array binding signal (z-score): 0.282
[19]
  glycan array binding signal (z-score): 0.333
[20]
  glycan array binding signal (z-score): 0.271
[21]
  glycan array binding signal (z-score): 0.348
[22]
  glycan array binding signal (z-score): 1.66
[23]
  glycan array binding signal (z-score): 1.8
Gal(b1-6)Gal
  glycan array binding signal (z-score): 11
Gal3S(b1-4)Glc
  glycan array binding signal (z-score): -0.135
GalNAc(b1-3)Gal
  glycan array binding signal (z-score): -0.116
[24]
  glycan array binding signal (z-score): -0.139
[25]
  glycan array binding signal (z-score): 0.398
GalNAc(b1-6)GalNAc
  glycan array binding signal (z-score): -0.095
GalNAc3S(b1-4)GlcNAc3S
  glycan array binding signal (z-score): -0.058
[26]
  glycan array binding signal (z-score): 0.042
[27]
  glycan array binding signal (z-score): -0.12
[28]
  glycan array binding signal (z-score): 0.008
[29]
  glycan array binding signal (z-score): -0.052
[30]
  glycan array binding signal (z-score): 0.007
Man(b1-4)GlcNAc
  glycan array binding signal (z-score): -0.154
Neu5Ac(a2-3)Gal
  glycan array binding signal (z-score): -0.108
[31]
  glycan array binding signal (z-score): -0.112
[32]
  glycan array binding signal (z-score): -0.063
[33]
  glycan array binding signal (z-score): -0.118
[34]
  glycan array binding signal (z-score): -0.128
[35]
  glycan array binding signal (z-score): -0.094
[36]
  glycan array binding signal (z-score): -0.036
